Measurements reported in PubChem BioAssay AID1159580 (chemical genetic matrix, 2015).
Among all 5,500 compounds or so, about 2,000 (36%) were called active. Another 18% or so got no clear call; they are omitted. No stated cut-off is given here; in the data, active means normalized growth mostly below about 0.91 (no sharp cut-off); inconclusive means no clear call, values can overlap the other calls; inactive means mostly above about 0.92. Some of the results follow.

Test: chemical genetic growth profiling, strain panel (AID 1159580);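 further: tested at 20 µM; growth read once vehicle control cultures reached saturation at 30 °C; 1 = growth at the plate median or of vehicle wells; lower values mean less growth of the strain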
Settings: growth OD

Measured: normalized growth

COc1ccc2cc(CCC(C)=O)ccc2c1
inactive: S. cerevisiae deletion strains, locus YJR075W, strain HOC1, hits give low values 0.965 | S. cerevisiae deletion strains, locus YKL068W, hits give low values 0.963 | S. cerevisiae deletion strains, locus YKL085W, strain MDH1 (second series), hits give low values 0.966 | S. cerevisiae deletion strains, locus YKL085W, strain MDH1, hits give low values 0.966 | S. cerevisiae deletion strains, locus YKL160W, strain elf1, hits give low values 0.997 | S. cerevisiae deletion strains, locus YKL190W, strain CNB1, hits give low values 0.972 | S. cerevisiae deletion strains, locus YKR001C, strain vps1, hits give low values 0.932 | S. cerevisiae deletion strains, locus YKR026C, strain gcn3, hits give low values 0.984 | S. cerevisiae deletion strains, locus YKR091W, strain srl3, hits give low values 0.992 | S. cerevisiae deletion strains, locus YLL001W, strain dnm1, hits give low values 0.982 | S. cerevisiae deletion strains, locus YLL026W, hits give low values 0.991 | S. cerevisiae deletion strains, locus YLL041C, strain sdh2, hits give low values 0.996 | S. cerevisiae deletion strains, locus YLR027C, strain aat2, hits give low values 0.997 | S. cerevisiae deletion strains, locus YLR039C, strain RIC1, hits give low values 1.11 | S. cerevisiae deletion strains, locus YLR058C, strain SHM2, hits give low values 0.948 | S. cerevisiae deletion strains, locus YLR102C, strain apc9, hits give low values 0.944 | S. cerevisiae deletion strains, locus YLR113W, strain HOG1, hits give low values 0.965 | S. cerevisiae deletion strains, locus YLR221C, strain rsa3, hits give low values 0.992 | S. cerevisiae deletion strains, locus YLR258W, strain gsy2, hits give low values 0.998 | S. cerevisiae deletion strains, locus YLR262C, strain YPT6 (second series), hits give low values 1.03 | S. cerevisiae deletion strains, locus YLR262C, strain YPT6, hits give low values 1.04 | S. cerevisiae deletion strains, locus YLR268W, strain sec22, hits give low values 1.01 | S. cerevisiae deletion strains, locus YLR320W, strain mms22, hits give low values 0.971 | S. cerevisiae deletion strains, locus YLR330W, strain CHS5, hits give low values 0.951 | S. cerevisiae deletion strains, locus YLR342W, strain FKS1 (second series), hits give low values 0.885 | S. cerevisiae deletion strains, locus YLR342W, strain FKS1, hits give low values 0.993 | S. cerevisiae deletion strains, locus YLR357W, strain rsc2, hits give low values 0.992 | S. cerevisiae deletion strains, locus YLR370C, strain arc18, hits give low values 0.998 | S. cerevisiae deletion strains, locus YLR371W, strain rom2, hits give low values 0.932 | S. cerevisiae deletion strains, locus YLR384C, strain iki3, hits give low values 0.986 | S. cerevisiae deletion strains, locus YML016C, strain PPZ1, hits give low values 0.941 | S. cerevisiae deletion strains, locus YML032C, strain rad52, hits give low values 0.967 | S. cerevisiae deletion strains, locus YML120C, strain ndi1, hits give low values 0.985 | S. cerevisiae deletion strains, locus YMR058W, strain fet3, hits give low values 0.996 | S. cerevisiae deletion strains, locus YMR078C, strain ctf18, hits give low values 0.929 | S. cerevisiae deletion strains, locus YMR125W, strain sto1, hits give low values 1.01 | S. cerevisiae deletion strains, locus YMR129W, hits give low values 0.983 | S. cerevisiae deletion strains, locus YMR205C, strain PFK2, hits give low values 1.01 | S. cerevisiae deletion strains, locus YMR231W, strain pep5, hits give low values 0.999 | S. cerevisiae deletion strains, locus YMR263W, strain SAP30, hits give low values 0.923 | S. cerevisiae deletion strains, locus YMR307W, strain GAS1, hits give low values 0.917 | S. cerevisiae deletion strains, locus YNL067W, strain RPL9B, hits give low values 0.97 | S. cerevisiae deletion strains, locus YNL071W, strain lat1, hits give low values 0.987 | S. cerevisiae deletion strains, locus YNL128W, strain TEP1, hits give low values 0.963 | S. cerevisiae deletion strains, locus YNL153C, strain GIM3, hits give low values 0.975 | S. cerevisiae deletion strains, locus YNL183C, strain NPR1, hits give low values 0.91 | S. cerevisiae deletion strains, locus YNL209W, strain ssb2, hits give low values 0.995 | S. cerevisiae deletion strains, locus YNL233W, strain BNI4, hits give low values 0.972 | S. cerevisiae deletion strains, locus YNL248C, strain rpa49, hits give low values 1.02 | S. cerevisiae deletion strains, locus YNL250W, strain rad50, hits give low values 0.943 | S. cerevisiae deletion strains, locus YNL271C, strain bni1, hits give low values 0.939 | S. cerevisiae deletion strains, locus YNL298W, strain CLA4, hits give low values 0.919 | S. cerevisiae deletion strains, locus YNL322C, strain KRE1 (second series), hits give low values 0.996 | S. cerevisiae deletion strains, locus YNL322C, strain KRE1, hits give low values 0.961 | S. cerevisiae deletion strains, locus YNR049C, strain mso1, hits give low values 0.991 | S. cerevisiae deletion strains, locus YNR052C, strain pop2, hits give low values 0.972 | S. cerevisiae deletion strains, locus YOL006C, strain TOP1, hits give low values 0.672 | S. cerevisiae deletion strains, locus YOL012C, strain htz1 1.84 | S. cerevisiae deletion strains, locus YOL147C, strain pex11, hits give low values 0.939 | S. cerevisiae deletion strains, locus YOR001W, strain rrp6, hits give low values 0.979 | S. cerevisiae deletion strains, locus YOR061W, strain CKA2, hits give low values 0.947 | S. cerevisiae deletion strains, locus YOR069W, strain VPS5, hits give low values 0.97 | S. cerevisiae deletion strains, locus YOR070C, strain gyp1, hits give low values 0.991 | S. cerevisiae deletion strains, locus YOR080W, strain dia2, hits give low values 0.988 | S. cerevisiae deletion strains, locus YOR083W, strain WHI5, hits give low values 0.985 | S. cerevisiae deletion strains, locus YOR106W, strain vam3, hits give low values 1 | S. cerevisiae deletion strains, locus YOR136W, strain idh2, hits give low values 0.956 | S. cerevisiae deletion strains, locus YOR144C, strain elg1, hits give low values 0.951 | S. cerevisiae deletion strains, locus YOR231W, strain MKK1, hits give low values 0.93 | S. cerevisiae deletion strains, locus YOR265W, strain rbl2, hits give low values 0.987 | S. cerevisiae deletion strains, locus YOR270C, strain vph1, hits give low values 0.886 | S. cerevisiae deletion strains, locus YOR290C, strain snf2, hits give low values 0.977 | S. cerevisiae deletion strains, locus YOR316C, strain cot1, hits give low values 0.943 | S. cerevisiae deletion strains, locus YPL051W, strain arl3, hits give low values 0.985 | S. cerevisiae deletion strains, locus YPL055C, strain LGE1, hits give low values 0.88 | S. cerevisiae deletion strains, locus YPL078C, strain atp4, hits give low values 0.981 | S. cerevisiae deletion strains, locus YPL106C, strain sse1, hits give low values 0.96 | S. cerevisiae deletion strains, locus YPL240C, strain hsp82, hits give low values 0.992 | S. cerevisiae deletion strains, locus YPL241C, strain CIN2, hits give low values 0.96 | S. cerevisiae deletion strains, locus YPL256C, strain CLN2, hits give low values 0.911 | S. cerevisiae deletion strains, locus YPR119W, strain clb2, hits give low values 0.943 | S. cerevisiae deletion strains, locus YPR141C, strain kar3, hits give low values 0.924 | S. cerevisiae deletion strains, locus YPR163C, strain tif3, hits give low values 0.935 | S. cerevisiae deletion strains, locus YPR167C, strain met16, hits give low values 0.941 | S. cerevisiae deletion strains, strain wtn01, hits give low values 0.959 | S. cerevisiae strains, strain wild type, hits give low values 0.935
active: S. cerevisiae deletion strains, locus YKL009W, strain mrt4, hits give low values 0.86 | S. cerevisiae deletion strains, locus YLR418C, strain cdc73, hits give low values 0.78 | S. cerevisiae deletion strains, locus YML124C, strain tub3, hits give low values 0.929 | S. cerevisiae deletion strains, locus YMR223W, strain ubp8, hits give low values 0.895 | S. cerevisiae deletion strains, locus YNL307C, strain MCK1, hits give low values 0.827 | S. cerevisiae deletion strains, locus YOR184W, strain ser1, hits give low values 0.786
